For part of these data: Potency and affinity values are given separately.
Tests used:
Parameters in all cases: scale not given: direction of the effect not stated beside the values
[1] = molecular target: Protein translocase subunit SecA (Escherichia coli (strain K12)) (UniProt P10408); assay: Assay to Identify E. coli SecA ATPase Inhibitors; format: functional; settings: 30 µM
[2] = molecular target: T1, Ubiquitin-activating enzyme e1, putative (Leishmania donovani (strain BPK282A1)) (UniProt E9BSI1); assay: Leishmania donovani Ubiquitin Activating Enzyme (LdE1); format: functional; settings: 30 µM
T1 sequence (whole entry): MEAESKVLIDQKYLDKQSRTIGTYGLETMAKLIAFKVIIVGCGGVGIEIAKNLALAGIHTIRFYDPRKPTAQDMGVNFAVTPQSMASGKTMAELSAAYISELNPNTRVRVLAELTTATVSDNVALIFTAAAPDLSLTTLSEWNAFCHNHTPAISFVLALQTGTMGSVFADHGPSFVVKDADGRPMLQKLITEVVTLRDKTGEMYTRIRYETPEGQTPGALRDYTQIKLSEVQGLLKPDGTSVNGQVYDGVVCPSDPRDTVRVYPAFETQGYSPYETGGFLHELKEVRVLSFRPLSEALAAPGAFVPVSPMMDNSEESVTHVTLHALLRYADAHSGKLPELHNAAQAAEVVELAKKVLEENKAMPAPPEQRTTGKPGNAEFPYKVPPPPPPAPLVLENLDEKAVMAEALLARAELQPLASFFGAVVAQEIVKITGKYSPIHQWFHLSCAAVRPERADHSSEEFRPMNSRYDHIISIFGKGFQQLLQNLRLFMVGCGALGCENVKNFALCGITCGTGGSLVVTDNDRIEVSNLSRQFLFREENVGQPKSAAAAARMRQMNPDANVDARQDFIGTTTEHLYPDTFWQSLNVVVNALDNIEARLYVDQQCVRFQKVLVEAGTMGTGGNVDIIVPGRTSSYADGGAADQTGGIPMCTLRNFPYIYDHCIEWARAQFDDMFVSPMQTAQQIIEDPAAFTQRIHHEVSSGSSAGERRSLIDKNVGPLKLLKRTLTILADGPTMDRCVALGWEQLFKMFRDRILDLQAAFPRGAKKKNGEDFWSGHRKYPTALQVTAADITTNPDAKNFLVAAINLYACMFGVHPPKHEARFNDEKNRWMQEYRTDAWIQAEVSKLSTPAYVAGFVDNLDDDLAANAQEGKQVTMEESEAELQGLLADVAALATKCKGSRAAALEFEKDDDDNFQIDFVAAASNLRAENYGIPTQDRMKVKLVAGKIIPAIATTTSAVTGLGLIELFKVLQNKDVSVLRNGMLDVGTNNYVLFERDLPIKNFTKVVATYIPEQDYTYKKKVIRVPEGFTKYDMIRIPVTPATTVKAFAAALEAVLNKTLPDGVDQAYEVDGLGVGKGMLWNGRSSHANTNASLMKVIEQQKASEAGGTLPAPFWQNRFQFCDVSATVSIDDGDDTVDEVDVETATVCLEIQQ

[3] = molecular target: Sialic acid-binding Ig-like lectin 9 (Homo sapiens) (UniProt Q9Y336); assay: Hs-Siglec9 ALPHAscreen SOP 20170721; settings: 10 µM
Sialic acid-binding Ig-like lectin 9 (Homo sapiens), sequence (Q9Y336 whole entry): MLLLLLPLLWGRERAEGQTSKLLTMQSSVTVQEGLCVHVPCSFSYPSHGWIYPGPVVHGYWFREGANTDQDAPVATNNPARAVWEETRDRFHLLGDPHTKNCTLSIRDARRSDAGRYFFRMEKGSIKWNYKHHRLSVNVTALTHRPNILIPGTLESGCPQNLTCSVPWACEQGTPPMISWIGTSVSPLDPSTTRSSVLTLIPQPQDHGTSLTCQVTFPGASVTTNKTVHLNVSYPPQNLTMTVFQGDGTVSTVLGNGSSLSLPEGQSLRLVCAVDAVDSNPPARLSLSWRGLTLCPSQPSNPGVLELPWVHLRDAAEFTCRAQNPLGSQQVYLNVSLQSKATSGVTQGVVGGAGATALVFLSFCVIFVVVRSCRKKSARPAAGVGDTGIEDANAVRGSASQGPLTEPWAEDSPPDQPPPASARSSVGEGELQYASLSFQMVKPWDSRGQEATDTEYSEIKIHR

Trypanosoma cruzi = assay: Trypanosoma cruzi phosphomannomutase and mannose-1-phosphate guanylyltransferase assay; format: functional; settings: 10 µM
[4] = molecular target: T2, Arginase-2, mitochondrial (Homo sapiens) (UniProt P78540); assay: in vitro enzyme assay to detect the production of urea directly proportional to the activity of Arginase II; format: functional; settings: 33.3 µM; also: in the data most compounds retested in dose-response had high values
T2 sequence (whole entry): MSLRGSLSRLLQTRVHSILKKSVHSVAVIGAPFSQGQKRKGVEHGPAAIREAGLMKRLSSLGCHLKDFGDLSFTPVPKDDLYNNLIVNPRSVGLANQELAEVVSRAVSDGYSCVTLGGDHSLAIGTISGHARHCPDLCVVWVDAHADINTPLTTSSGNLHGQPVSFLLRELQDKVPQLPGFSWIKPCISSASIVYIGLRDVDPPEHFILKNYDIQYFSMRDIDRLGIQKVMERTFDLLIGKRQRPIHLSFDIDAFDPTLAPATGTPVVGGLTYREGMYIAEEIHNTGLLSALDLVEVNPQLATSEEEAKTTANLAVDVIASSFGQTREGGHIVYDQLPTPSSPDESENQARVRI

[5] = molecular target: T3, Proteasome subunit beta (Trypanosoma cruzi) (UniProt O96673); assay: Trypanosoma cruzi proteasome chymotrypsin-like activity (TcProtChymo) assay.; also: in the data most compounds retested in dose-response had high values; format: functional; settings: 9.37 µM
T3 sequence (whole entry): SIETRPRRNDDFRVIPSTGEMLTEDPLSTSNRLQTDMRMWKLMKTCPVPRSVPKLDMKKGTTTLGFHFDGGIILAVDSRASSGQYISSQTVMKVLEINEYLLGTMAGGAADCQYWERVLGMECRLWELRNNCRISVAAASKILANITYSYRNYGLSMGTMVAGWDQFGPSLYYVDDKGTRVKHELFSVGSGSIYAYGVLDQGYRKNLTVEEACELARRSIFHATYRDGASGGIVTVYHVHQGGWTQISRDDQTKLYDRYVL

Homo sapiens = species: Homo sapiens; assay: To identify inhibition of the IFN signalling (Jak-Stat) pathway via expression of an eGFP reporter gene under the control of an IFN-stimulated response element (ISRE) containing MxA promoter.; format: functional; settings: 30 µM
[6] = molecular target: T4, Tyrosyl-tRNA synthetase, putative (Trypanosoma cruzi (strain CL Brener)) (UniProt Q4DSP6); assay: Trypanosoma cruzi tyrosyl tRNA synthetase (TcYRS) _High Tyrosine SOP; format: functional; settings: 30 µM; also: in the data most compounds retested in dose-response had high values
T4 sequence (whole entry): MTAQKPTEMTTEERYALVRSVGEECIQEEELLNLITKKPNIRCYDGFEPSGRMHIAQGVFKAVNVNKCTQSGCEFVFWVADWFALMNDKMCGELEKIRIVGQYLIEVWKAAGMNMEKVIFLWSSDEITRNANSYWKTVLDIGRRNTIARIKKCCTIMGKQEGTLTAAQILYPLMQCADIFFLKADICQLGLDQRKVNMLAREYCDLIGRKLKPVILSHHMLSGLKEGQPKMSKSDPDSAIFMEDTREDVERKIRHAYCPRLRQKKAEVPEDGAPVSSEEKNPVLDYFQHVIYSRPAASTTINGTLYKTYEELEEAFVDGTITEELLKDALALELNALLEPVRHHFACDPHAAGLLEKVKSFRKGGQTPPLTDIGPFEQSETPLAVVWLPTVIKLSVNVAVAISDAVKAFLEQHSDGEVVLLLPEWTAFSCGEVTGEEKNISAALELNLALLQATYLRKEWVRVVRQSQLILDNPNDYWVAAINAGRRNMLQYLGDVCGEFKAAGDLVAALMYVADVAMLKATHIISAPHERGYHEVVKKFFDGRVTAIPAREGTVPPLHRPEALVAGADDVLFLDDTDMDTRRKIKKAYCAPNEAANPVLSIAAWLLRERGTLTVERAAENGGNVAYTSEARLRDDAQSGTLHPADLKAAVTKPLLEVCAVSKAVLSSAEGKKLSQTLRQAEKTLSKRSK

[7] = molecular target: T4, Tyrosyl-tRNA synthetase, putative (Trypanosoma cruzi (strain CL Brener)); assay: Trypanosoma cruzi tyrosyl tRNA synthetase (TcYRS) SOP; format: functional; settings: 30 µM
[8] = molecular target: Chromo domain-containing protein 1 (Saccharomyces cerevisiae (strain ATCC 204508 / S288c) (Baker's yeast)) (UniProt P32657); assay: ScCHD-1 Enzyme Inhibition Assay; format: functional; settings: 30 µM; also: in the data most compounds retested in dose-response had high values
Chromo domain-containing protein 1 (Saccharomyces cerevisiae (strain ATCC 204508 / S288c) (Baker's yeast)), sequence (P32657 whole entry, the tested form may be a part): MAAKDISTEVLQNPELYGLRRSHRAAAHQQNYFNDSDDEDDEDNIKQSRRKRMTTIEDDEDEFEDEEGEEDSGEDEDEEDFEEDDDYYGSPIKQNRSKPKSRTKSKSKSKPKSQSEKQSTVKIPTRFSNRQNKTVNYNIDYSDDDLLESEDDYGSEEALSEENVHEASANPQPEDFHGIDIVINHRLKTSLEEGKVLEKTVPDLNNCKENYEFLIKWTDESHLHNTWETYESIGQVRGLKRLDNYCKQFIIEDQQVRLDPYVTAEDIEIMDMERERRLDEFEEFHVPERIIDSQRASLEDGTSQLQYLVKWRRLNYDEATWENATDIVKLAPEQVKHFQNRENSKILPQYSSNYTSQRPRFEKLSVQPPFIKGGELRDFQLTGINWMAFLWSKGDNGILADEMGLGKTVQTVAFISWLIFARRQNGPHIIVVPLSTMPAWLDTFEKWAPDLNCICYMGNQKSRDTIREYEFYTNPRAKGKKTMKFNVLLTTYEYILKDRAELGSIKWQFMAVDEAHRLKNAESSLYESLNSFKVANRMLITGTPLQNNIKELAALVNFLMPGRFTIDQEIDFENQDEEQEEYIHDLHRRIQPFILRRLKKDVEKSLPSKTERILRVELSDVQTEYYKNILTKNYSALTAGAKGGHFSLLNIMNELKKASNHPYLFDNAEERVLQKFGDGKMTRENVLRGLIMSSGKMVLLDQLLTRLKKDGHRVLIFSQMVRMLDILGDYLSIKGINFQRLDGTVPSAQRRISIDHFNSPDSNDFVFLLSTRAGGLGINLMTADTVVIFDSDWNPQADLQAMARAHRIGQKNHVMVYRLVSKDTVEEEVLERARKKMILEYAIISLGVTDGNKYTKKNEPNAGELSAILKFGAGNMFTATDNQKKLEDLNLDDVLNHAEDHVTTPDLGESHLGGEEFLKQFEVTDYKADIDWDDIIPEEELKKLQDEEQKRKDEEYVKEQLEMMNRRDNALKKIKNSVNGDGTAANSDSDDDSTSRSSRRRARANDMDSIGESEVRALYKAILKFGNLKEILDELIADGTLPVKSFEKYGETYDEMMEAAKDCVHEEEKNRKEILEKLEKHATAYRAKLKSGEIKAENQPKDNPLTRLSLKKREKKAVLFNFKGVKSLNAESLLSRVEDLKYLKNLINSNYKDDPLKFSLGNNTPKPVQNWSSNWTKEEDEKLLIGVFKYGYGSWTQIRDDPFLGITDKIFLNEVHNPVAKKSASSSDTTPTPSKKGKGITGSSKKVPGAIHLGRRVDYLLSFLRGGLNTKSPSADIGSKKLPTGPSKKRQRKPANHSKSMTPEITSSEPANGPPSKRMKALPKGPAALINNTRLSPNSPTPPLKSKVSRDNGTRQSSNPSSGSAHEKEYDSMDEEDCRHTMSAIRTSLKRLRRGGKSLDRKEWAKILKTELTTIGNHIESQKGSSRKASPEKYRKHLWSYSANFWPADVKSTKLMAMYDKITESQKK

Protein translocase subunit SecA (Escherichia coli (strain K12)), sequence (P10408 whole entry): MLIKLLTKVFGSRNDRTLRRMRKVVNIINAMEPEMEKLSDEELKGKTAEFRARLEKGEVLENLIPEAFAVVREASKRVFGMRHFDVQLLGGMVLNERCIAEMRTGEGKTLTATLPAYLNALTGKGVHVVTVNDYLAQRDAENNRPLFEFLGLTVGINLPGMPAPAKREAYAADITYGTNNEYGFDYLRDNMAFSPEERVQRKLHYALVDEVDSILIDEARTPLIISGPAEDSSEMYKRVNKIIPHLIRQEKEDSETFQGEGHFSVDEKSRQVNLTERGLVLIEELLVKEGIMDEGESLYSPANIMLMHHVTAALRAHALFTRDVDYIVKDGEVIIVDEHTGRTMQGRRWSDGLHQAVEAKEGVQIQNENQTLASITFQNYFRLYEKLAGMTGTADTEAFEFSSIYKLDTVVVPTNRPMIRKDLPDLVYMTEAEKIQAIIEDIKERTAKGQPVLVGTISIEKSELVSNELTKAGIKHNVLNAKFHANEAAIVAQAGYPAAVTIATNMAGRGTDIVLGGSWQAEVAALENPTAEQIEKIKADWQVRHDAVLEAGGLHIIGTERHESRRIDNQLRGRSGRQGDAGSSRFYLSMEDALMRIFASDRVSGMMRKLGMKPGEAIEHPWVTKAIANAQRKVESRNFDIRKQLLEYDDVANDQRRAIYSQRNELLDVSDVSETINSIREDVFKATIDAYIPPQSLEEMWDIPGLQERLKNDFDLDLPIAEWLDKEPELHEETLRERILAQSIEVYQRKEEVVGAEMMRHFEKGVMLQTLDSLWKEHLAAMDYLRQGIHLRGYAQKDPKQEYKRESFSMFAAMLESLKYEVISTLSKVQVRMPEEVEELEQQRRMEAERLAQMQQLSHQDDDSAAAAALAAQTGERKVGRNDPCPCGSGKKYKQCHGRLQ

Row | Structure (SMILES) | Percent Effect [1] [%] | Percent Effect [2] [%] | Percent Effect [3] [%] | Percent Effect (Trypanosoma cruzi) [%] | Percent Effect [4] [%] | Percent Effect [5] [%] | Percent Effect (Homo sapiens) [%] | Percent Effect [6] [%] | Percent Effect [7] [%] | Percent Effect [8] [%]
1 | O=C1NCc2ccc(NC(=O)C3CCCN3c3nccs3)cc21 (stereo not given) | 0.371 | -7.69 | 12.8 | 0.0939 | -1.23 | 1.96 | -7.22 | -0.478 | -6.02 | 105
2 | CCn1ccnc1CNCC1CCCN1c1cccnn1 (stereo not given) | -4.44 | 2.67 | 5.47 | 0.803 | 0.444 | 1.78 | 9.51 | 6.84 | 12.8 | -8.32
3 | Cc1c(O)oc(-c2ccc(Br)cc2)nc1=O | -4.74 | -73.3 | -12.4 | 2.96 | -4.87 | 12.6 | 12.7 | 3.17 | 15 | -18.8
4 | CC(C)c1noc(CCC(=O)NCC2CCOC2)n1 (stereo not given) | -1.25 | 0 | -0.749 | 0.602 | -5.32 | 10.8 | 2.04 | 8.95 | 17.9 | -9.05
5 | COc1ccc(CC(=O)NC2(C)CCS(=O)(=O)C2)cc1F (stereo not given) | -0.834 | 10.7 | -4.85 | 0.803 | -1.77 | 4.5 | 8.89 | 5.79 | 12.8 | -12.7
6 | Cc1cc(-c2ccc(C(=O)O)cc2)nc(C2CCCN(C(C)C)C2)n1 (stereo not given) | -0.51 | 12 | 1.15 | 1.77 | 0.885 | 6.08 | 4.86 | 6.35 | 17.5 | -24.7
7 | COCc1nc(CNC2CCSCC2)no1 | -6.18 | 2.7 | 1.55 | 3.98 | 1.75 | 7.36 | -12.7 | 3.72 | 9.76 | -0.943
8 | Cc1nc(CN2CCCC(CCc3c(F)cccc3F)C2)c[nH]1 (stereo not given) | -4.35 | -13.5 | 23.7 | 9.6 | -6.64 | 1.37 | 18.7 | 5.85 | 7.32 | 96.9
9 | C[C@H]1CN(Cc2cnn(C)c2)C[C@@]12CCN(Cc1cccnc1)C2=O | -2.17 | 11.7 | 0.906 | -5.07 | 4.57 | 4.21 | 23.4 | 6.76 | 2.5 | -3.65
10 | Cc1cnn(CC2CN(CC(=O)N3CCc4ccccc43)CCO2)c1 (stereo not given) | -4.43 | 8 | 4.38 | -0.803 | 3.55 | 3.48 | 6.22 | 4.74 | -5.13 | -9.1
11 | COc1ncc(C2(O)CCN(Cc3cccs3)CC2)c(OC)n1 | -5.49 | 22.7 | -1.28 | 2.76 | -3.54 | 11.2 | 4.21 | 8.47 | 20 | -25.5
12 | Cc1oncc1C(=O)NCc1cc(=O)n2c(n1)CN(C)CCC2 | -1.85 | 6.49 | -2.27 | -8.28 | 4.86 | 24.6 | 12.2 | 2.63 | 12.8 | -1.21
13 | CCn1cc(NC(=O)NCc2ccc(CN3CCOCC3)cc2)cn1 | 0.918 | 13 | 16 | -7.28 | -6.35 | 10 | 24.2 | 4.9 | 11.8 | -1.62
14 | CN1CC(c2ccccc2)CC12CCN(C(=O)c1ccc(F)cc1)CC2 (stereo not given) | -9.69 | 0 | 9.54 | -2.04 | 2.45 | 6.34 | 16.1 | 0.532 | 2.44 | -1.53
15 | Cc1noc(C2CCN(Cc3cc(=O)n(C)c(=O)n3C)CC2)n1 | -4.76 | 16 | 3.89 | 0.602 | 0 | 13.2 | 15.2 | 3.68 | 12.8 | -9.16
